Experimental data published in PubChem BioAssay (NCI).
Where “and” joins values, the source holds several entries; their conditions need not be identical. Identical values can stand only once. About 83,000 compounds went through this panel and 20% of them were active in at least one assay; those are over-represented in the sample as a whole.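 Results are percent growth after 48 hours of single-concentration exposure. 100 means growth as in untreated cells, lower positive values show inhibition; negative values down to -100 show cell death.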 A number with no mark means an inactive call. Calls of active or inactive are those of the source. The calls were made as follows: active = growth percent below 10; inactive = the rest.

What follows are compounds tested on HL-60(TB) leukemia (assay: NCI-60 one-dose screen, 48 h (100 = growth as untreated, 0 = no growth, -100 = all killed)). Details: 10 µM unless noted.

| Structure (SMILES) | growth |
| --- | --- |
| CC(C)(C)n1cc(-c2ccnc(NCCNS(=O)(=O)c3cccc4ccccc34)c2)c(-c2cccc(F)c2)n1 | -52.3% (active) |
| CC(C)C(NC(=O)CN)C(=O)O (stereo not given) | 94.9% and 98.7% |
| N#CC1=C(Nc2ccccc2Cl)SC(c2ccccc2O)NC1=O (stereo not given) | 93.1% |
| N/N=C(\C(=N\N)c1ccccc1)c1ccccc1 | 84.7% |
| COc1cccc(O)c1O | 73.6% |
| C=C1C(=O)O[C@H]2[C@H]1CC/C(COC(=O)NCc1c[nH]c3ccc(OC)cc13)=C\CC[C@@]1(C)O[C@@H]21 | -35.8% (active) |
| CC(c1ccccc1)n1ccnc1CO (stereo not given) | 101% |
| CCCCNC(=O)Oc1ccc(/C(=C(\C)c2ccc(Cl)cc2)c2ccc(OCCN(CC)CC)cc2)cc1 | 69.8% |
| COC(=O)/C=C1\S/C(=N\NS(=O)(=O)c2ccc(C)cc2)N(c2ccccc2)C1=O | 105% |
| C=C(C[C@](O)(C(=O)/C=C/c1ccc(Cl)cc1)C(=O)OC)c1ccccc1 | 59.2% |
| CCC1S/C(=N\N=C(/C)c2ccco2)N(c2ccccc2)C1=O (stereo not given) | 106% |
| O=C(CSc1nc2ccc([N+](=O)[O-])cc2[nH]1)Nc1ccc(F)c(Cl)c1 | 10.7% |
| CC1=C(/C=C/C(C)=C/C=C/C(C)=C/C(=O)O)C(C)(C)CCC1 | 79.2% and 46.2% and 67% |
| Cc1ccc(N)c(S(=O)(=O)O)c1 | 74.5% |
| O=c1c2sc3ccccc3c2nnn1-c1ccc(F)c(Cl)c1 | 73.7% |
